Results filed as inconclusive are left out. Calls of active or inactive are those of the source. Unless noted, calls come from the whole dose curve; as a rule, active = well fitted curve in either direction with a large enough effect (not every such curve was filed as active); inconclusive = small, poorly fitted or top-dose-only effect, or another doubt; inactive = flat fitted curve, though single readings scatter.
Legend:
[1] = target: Lysosomal acid glucosylceramidase (Homo sapiens) (UniProt P04062); assay: Glucocerebrosidase-p2 (AID 348; in the data active = potency below about 10 µM; note: potency is the fitted concentration of half-maximal effect); details: purified GBA, blue fluorogenic substrate, 40 min
Sequence of Lysosomal acid glucosylceramidase (Homo sapiens) (P04062 whole entry, looked up): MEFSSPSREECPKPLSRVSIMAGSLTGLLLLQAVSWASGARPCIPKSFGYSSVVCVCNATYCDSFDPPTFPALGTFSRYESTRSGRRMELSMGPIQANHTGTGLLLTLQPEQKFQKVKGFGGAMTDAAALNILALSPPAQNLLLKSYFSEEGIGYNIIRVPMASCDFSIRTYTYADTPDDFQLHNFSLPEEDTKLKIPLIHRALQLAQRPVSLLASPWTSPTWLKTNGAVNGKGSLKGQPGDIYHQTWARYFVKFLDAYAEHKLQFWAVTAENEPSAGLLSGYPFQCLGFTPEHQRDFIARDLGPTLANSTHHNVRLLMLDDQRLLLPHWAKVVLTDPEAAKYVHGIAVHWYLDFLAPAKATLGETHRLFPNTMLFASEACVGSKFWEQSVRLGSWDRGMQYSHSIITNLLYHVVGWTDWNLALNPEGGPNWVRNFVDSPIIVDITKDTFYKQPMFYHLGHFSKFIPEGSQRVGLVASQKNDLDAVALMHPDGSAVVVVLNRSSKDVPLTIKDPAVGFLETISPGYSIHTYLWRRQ
Summary of the method: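 Compounds titrated from 0.6 nM upwards against 0.2 nM enzyme in pH 5.9 citric acid/KH2PO4, taurocholate, tween-20; blue fluorogenic substrate 80 uM, 40 min room temperature, stopped and read Ex 365/Em 440 for AC50.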

[2] = AP1 Signaling Pathway (AID 357); details: ME-180 AP-1-bla reporter, EGF-induced, beta-lactamase ratio, 5 h; at 7.69 µM (top of the series) unless noted; note: % is set by controls: 0 for no effect and ±100 for the full control effect
Summary of the method: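 AP-1-bla ME-180 cells with beta-lactamase reporter under AP-1 response element, stimulated with EC50 EGF; compounds titrated, 5 hours at 37 degrees Celsius. CCF4 read at 460/530 nm ratio; positive and negative modulators judged by AC50.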

[3] = target: Cytochrome P450 1A2 (Homo sapiens) (UniProt P05177); assay: p450-cyp1a2 (AID 410; calls by dose curve; note: potency is the fitted concentration of half-maximal effect;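 for activity change, negative = inhibition: -100% = full effect of reference inhibitor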); details: recombinant CYP1A2, luciferin-ME demethylation, luminescence; series mostly up to 57 µM
Sequence of Cytochrome P450 1A2 (Homo sapiens) (P05177 whole entry, looked up): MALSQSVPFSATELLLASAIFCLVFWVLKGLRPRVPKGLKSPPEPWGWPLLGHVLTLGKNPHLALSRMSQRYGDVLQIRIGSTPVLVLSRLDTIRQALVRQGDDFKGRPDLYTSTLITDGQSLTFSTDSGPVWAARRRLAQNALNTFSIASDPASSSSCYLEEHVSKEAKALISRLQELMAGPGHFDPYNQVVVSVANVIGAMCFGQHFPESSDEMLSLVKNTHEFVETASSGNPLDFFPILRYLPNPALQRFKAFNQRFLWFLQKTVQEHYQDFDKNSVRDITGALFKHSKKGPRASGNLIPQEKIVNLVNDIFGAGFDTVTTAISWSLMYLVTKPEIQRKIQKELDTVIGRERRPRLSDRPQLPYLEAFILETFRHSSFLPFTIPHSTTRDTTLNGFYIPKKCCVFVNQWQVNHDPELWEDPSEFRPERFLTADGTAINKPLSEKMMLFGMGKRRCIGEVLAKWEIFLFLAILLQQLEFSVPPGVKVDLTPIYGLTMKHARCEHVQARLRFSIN
Summary of the method: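 Inhibition was calculated relative to 57 uM furafylline (full inhibition). The reaction used human CYP1A2 at 20nM with Luciferin-ME at its Km, 100uM, driven by an NADPH-regenerating system for 60 min at room temperature.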

[4] = NFAT Signaling Pathway (AID 444); details: Jurkat NFAT-bla M1, carbachol, beta-lactamase ratio, 5 h; at 7.69 µM (top of the series) unless noted;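 note: carbachol stimulus at about its EC50 of 1 µM final; % is set by controls: 0 for no effect and ±100 for the full control effect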
Summary of the method: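 Jurkat cells carrying an NFAT-driven β-lactamase reporter and co-transfected muscarinic M1 receptor were treated with compound plus carbachol (1 uM final, an EC50 level) for 5 h at 37 °C. CCF4 loading followed for 1 h at RT; 460/530 nm ratio gave %activity.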

[5] = Stat Signaling Pathway (AID 446); details: ME-180 SIE beta-lactamase reporter, IL-6 stimulated, 5 h; at 7.69 µM (top of the series) unless noted;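 note: ME-180 cervical cancer cells given 40 pM IL-6 alongside compound; SIE-controlled beta-lactamase reporter measured as 460/530 nm FRET emission ratio; % is set by controls: 0 for no effect and ±100 for the full control effect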
Summary of the method: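 Screening format detects activators and inhibitors alike: ME-180 SIE-bla cells stimulated at 40 pM IL-6 for 5 hrs with compound, then dual-emission beta-lactamase read at 405 nm excitation.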

[6] = target: Glucocorticoid receptor (Homo sapiens) (UniProt P04150); assay: GR-EFC Redistribution (AID 451; calls by dose curve; note: potency is the fitted concentration of half-maximal effect); details: CHO-K1 GR-EFC translocation, beta-gal luminescence, 2 h
Sequence of Glucocorticoid receptor (Homo sapiens) (P04150 whole entry, looked up, the tested form may be a part): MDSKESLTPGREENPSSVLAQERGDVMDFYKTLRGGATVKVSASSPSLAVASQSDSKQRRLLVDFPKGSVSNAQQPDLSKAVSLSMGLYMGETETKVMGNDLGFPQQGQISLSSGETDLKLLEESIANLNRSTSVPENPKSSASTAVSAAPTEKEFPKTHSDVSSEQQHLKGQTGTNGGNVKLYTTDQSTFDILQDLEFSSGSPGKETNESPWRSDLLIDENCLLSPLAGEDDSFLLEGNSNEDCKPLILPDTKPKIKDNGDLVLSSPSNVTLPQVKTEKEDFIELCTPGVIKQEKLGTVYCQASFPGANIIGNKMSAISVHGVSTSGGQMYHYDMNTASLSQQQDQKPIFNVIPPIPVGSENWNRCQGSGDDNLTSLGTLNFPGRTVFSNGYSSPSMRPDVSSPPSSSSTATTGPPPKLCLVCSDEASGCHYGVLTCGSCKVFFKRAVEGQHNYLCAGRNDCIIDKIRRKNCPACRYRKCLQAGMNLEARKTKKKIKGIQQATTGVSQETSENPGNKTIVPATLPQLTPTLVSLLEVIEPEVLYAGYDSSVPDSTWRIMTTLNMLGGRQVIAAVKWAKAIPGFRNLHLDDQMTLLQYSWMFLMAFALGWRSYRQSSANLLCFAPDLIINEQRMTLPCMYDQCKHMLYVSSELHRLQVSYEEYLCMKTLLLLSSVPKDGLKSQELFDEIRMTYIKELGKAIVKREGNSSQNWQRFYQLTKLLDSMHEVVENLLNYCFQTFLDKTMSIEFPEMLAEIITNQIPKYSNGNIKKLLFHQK
Summary of the method: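 CHO-K1 cells stably expressing nuclear-localized β-gal enzyme acceptor and GR fused C-terminally to the enzyme donor fragment; ligand-driven nuclear translocation restores β-gal by complementation. Compounds titrated up to 46 uM final, 2 h at 37 °C; luminescence read.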

[7] = target: Mitogen-activated protein kinase 10 (Mus musculus) (UniProt Q61831); assay: JNK3 AlphaScreen Assay (AID 530); details: JNK3 lysate, c-Jun phosphorylation; series mostly up to 57.1 µM;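 note: kinase came from lysate of stimulated human HepG2 cells; signal reports phosphorylation of biotinylated GST-cJun 1-79 at Ser73 with 10 µM ATP; % is set by controls: 0 for no effect and ±100 for the full control effect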
Summary of the method: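 JNK3 came from HepG2 lysates pre-activated with IL-1beta and TNF-alpha and phosphorylated biotinylated GST-cJun (1-79) at 10 uM ATP, pH 7.6, room temperature. Compounds were titrated. AlphaScreen signal used anti-phospho-cJun (Ser73) antibody.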

[8] = target: 3',5'-cyclic-AMP phosphodiesterase 4B (Homo sapiens) (UniProt Q07343); assay: qHTS Assay for Inhibitors of PDE-IV (AID 607; active = well fitted activation curve with a large enough effect in the main read-out, with a control signal flat, not every such curve was filed as active; note: % of control where 0% means no effect); details: HEK293 ACTOne CNG channel cells, membrane potential fluorescence; series mostly up to 22.9 µM
Sequence of 3',5'-cyclic-AMP phosphodiesterase 4B (Homo sapiens) (Q07343 whole entry, looked up): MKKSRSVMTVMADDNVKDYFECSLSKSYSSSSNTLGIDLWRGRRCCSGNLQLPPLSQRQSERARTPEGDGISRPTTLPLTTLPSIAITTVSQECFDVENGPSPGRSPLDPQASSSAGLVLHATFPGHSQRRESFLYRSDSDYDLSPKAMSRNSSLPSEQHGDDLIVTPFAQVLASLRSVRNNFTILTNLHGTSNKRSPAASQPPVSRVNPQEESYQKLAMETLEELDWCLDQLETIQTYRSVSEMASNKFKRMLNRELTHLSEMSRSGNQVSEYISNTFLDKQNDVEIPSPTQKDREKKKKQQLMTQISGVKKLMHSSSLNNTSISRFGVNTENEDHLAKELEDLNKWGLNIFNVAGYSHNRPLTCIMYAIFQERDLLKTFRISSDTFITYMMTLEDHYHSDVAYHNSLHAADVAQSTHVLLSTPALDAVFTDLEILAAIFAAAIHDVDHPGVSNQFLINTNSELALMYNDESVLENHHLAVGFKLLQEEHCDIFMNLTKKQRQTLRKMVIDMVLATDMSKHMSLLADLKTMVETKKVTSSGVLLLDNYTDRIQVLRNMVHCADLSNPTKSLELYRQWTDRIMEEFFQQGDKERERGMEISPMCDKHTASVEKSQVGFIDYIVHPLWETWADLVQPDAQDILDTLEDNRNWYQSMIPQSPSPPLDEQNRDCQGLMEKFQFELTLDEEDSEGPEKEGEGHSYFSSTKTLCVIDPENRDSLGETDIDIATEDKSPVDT
Summary of the method: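 The readout is membrane depolarisation from a cAMP-sensing CNG channel, detected with a potential dye at ex 535/em 590. Cells were HEK293-derived (endogenous PDE-IV) at 1000 cells/well, titrated up to 22.9 uM final.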

[9] = target: Cytochrome P450 3A4 (Homo sapiens) (UniProt P08684); assay: qHTS Assay for Activators of Cytochrome P450 3A4 (AID 885; active = well fitted curve in the direction sought with a large enough effect; an effect the other way counts as inactive or inconclusive; note: nearly all actives have a fitted effect of over 65% in size); details: recombinant CYP3A4, Luciferin-PPXE luminescence, 60 min; series mostly up to 57.1 µM
Sequence of Cytochrome P450 3A4 (Homo sapiens) (P08684 whole entry, looked up): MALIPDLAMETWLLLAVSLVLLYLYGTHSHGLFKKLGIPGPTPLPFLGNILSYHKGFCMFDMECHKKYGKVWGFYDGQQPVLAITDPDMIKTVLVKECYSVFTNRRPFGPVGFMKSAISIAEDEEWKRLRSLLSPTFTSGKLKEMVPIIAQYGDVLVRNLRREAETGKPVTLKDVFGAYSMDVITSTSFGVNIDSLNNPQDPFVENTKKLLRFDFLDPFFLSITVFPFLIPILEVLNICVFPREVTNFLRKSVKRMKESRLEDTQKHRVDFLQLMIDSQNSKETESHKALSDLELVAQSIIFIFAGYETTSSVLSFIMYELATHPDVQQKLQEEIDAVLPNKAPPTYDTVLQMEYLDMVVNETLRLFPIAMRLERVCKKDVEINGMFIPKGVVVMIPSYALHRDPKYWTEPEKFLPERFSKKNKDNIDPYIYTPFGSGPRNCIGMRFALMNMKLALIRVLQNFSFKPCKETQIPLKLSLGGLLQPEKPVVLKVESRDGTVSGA
Summary of the method: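 Steps: enzyme/substrate mix dispensed; compound added, 10 min RT; NADPH regeneration solution added, 60 min RT; luciferin detection buffer stops reaction; 20 min later luminescence measured.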

[10] = qHTS Assay for Identification of Small Molecule Agonists for Hypoxia Response Element Signaling Pathway (AID 914; active = well fitted activation curve with a large enough effect in the signal ratio, with a control signal flat, not every such curve was filed as active; the % refers to the signal ratio; note: % of control where 0% means no effect); details: ME-180 (cervical carcinoma) HRE-bla reporter, beta-lactamase ratio, CoCl2, 17 h; activation: stronger effect = higher value
Summary of the method: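 In Opti-MEM containing 0.5% dialyzed FBS and 10 mM HEPES, ME-180 HRE-bla cells received a compound titration and EC50 CoCl2. They were incubated 17 hours, then CCF4-loaded 2.5 hours at room temperature before ratio reading.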

[11] = qHTS Assay for Lipid Storage Modulators (AID 1519; calls by dose curve); details: Drosophila S3 cells, BODIPY lipid droplet/cell ratio, laser cytometry, cells loaded with oleic acid; for activity change, negative = inhibition: at 57.5 µM (top of the series)
Summary of the method: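 Cells seeded at 5,000 per well were treated with compounds over a concentration series and loaded with oleic acid (400 uM, as added). Lipid droplet fluorescence (488 nm excitation, 500-530 nm channel) was read by laser-scanning cytometry and normalized to 20 uM Triacsin C.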

[12] = Primary qHTS for small molecule stabilizers of the endoplasmic reticulum resident proteome: Secreted ER Calcium Modulated Protein (SERCaMP) assay (AID 1508630; active = well fitted curve in the direction sought with a large enough effect; an effect the other way counts as inactive or inconclusive; note: % is set by controls: 0 for no effect and ±100 for the full control effect); details: SH-SY5Y GLuc-SERCaMP (Gaussia luciferase released on ER calcium loss) secretion, thapsigargin, luminescence; series mostly up to 38.4 µM
Summary of the method: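 GLuc-SERCaMP-expressing SH-SY5Y cells, pretreated 16 h with compound, are challenged with thapsigargin to empty ER calcium stores; after 4 h, coelenterazine is added directly to the medium and luminescence is imaged.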

[13] = target: Cytochrome P450 2D6 (Homo sapiens) (UniProt P10635); assay: qHTS Assay for Inhibitors and Substrates of Cytochrome P450 2D6 (AID 891; active = well fitted curve in the direction sought with a large enough effect; an effect the other way counts as inactive or inconclusive; note: potency is the fitted concentration of half-maximal effect; nearly all actives have a fitted effect of over 60% in size); details: recombinant CYP2D6, luciferin-ME EGE luminescence; series mostly up to 57.1 µM
Sequence of Cytochrome P450 2D6 (Homo sapiens) (P10635 whole entry, looked up): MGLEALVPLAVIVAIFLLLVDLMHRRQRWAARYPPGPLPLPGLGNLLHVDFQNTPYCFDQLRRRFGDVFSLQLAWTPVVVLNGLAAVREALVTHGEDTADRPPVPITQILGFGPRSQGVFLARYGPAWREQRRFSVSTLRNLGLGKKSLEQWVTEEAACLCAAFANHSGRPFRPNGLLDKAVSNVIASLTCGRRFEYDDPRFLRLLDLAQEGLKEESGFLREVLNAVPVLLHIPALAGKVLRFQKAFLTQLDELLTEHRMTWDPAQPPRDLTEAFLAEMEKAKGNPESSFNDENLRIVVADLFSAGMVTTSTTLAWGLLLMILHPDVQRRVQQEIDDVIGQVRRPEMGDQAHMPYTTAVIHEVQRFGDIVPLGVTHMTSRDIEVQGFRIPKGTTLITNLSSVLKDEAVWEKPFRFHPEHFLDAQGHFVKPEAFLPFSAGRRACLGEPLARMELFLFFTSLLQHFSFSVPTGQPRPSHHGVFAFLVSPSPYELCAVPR
Summary of the method: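 Human CYP2D6 (5 nM) with 30 uM Luciferin-ME EGE (at Km) in 100 mM KPO4, compound preincubated 10 min, then NADPH regeneration system for 60 min at room temperature. Luciferin read by luminescence; normalized to 1.43 uM quinidine.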

[14] = target: Cytochrome P450 2C19 (Homo sapiens) (UniProt P33261); assay: qHTS Assay for Inhibitors and Substrates of Cytochrome P450 2C19 (AID 899; active = well fitted curve in the direction sought with a large enough effect; an effect the other way counts as inactive or inconclusive; note: potency is the fitted concentration of half-maximal effect; nearly all actives have a fitted effect of over 60% in size); details: recombinant CYP2C19, luciferin-H EGE luminescence; series mostly up to 57.1 µM
Sequence of Cytochrome P450 2C19 (Homo sapiens) (P33261 whole entry, looked up): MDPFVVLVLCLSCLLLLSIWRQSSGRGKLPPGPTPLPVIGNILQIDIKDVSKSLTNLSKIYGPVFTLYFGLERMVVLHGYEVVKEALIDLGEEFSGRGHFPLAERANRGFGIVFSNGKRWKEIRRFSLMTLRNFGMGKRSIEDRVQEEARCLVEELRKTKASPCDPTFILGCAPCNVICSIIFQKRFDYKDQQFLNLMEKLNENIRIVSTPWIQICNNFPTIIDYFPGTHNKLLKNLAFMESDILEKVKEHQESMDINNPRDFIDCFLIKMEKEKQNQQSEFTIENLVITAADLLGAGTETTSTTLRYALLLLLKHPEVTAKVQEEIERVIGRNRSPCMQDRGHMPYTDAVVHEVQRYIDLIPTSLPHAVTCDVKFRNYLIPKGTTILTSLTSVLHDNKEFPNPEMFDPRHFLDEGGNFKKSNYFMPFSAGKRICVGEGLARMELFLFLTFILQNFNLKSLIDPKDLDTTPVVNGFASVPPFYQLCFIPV
Summary of the method: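 In 50mM KPO4, the reaction held 5nM enzyme and KM-level (10uM) Luciferin-H EGE; it ran 60 min at 37C after NADPH regeneration and a 10 min compound preincubation. Luminescence values were scaled to 57uM ketoconazole as complete inhibition.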

[15] = measured here: cell count channel max response
[16] = measured here: lipid channel max response

Compound	Potency [1]	activity change, negative = inhibition [2]	Potency [3]	activity change, negative = inhibition [4]	activity, negative = inhibition [5]	Potency [6]	outcome [7]	Potency [8]	Potency [9]	activation [10]	activity change, negative = inhibition [11]	max response [11, 15]	max response [11, 16]	Potency [12]	Potency [13]	Potency [14]
COCC(=O)N1CCC[C@@]2(CCN(C(=O)Nc3cccc(F)c3)C2)C1	> 11.4 µM (inactive)	-14.2% (inactive)	inactive	9.68% (inactive)	-1.05% (inactive)	> 46 µM (inactive)	inactive	inactive	inactive	8.24% (inactive)	2.12% (inactive)	19.2%	23.6%	inactive	–	–
CC(C)CN1CC[C@@]2(CCCN(S(=O)(=O)c3ccccc3)C2)C1	> 11.4 µM (inactive)	1.83% (inactive)	25.1 µM (active)	-7.95% (inactive)	-0.418% (inactive)	> 46 µM (inactive)	inactive	inactive	inactive	–	4.19% (inactive)	1.96%	9.28%	inactive	0.501 µM (active)	–
CS(=O)(=O)N1CCC[C@@]2(CCN(c3ccccc3)C2)C1	> 11.4 µM (inactive)	-11.3% (inactive)	31.6 µM (active)	-3.01% (inactive)	-2.15% (inactive)	> 46 µM (inactive)	inactive	inactive	inactive	–	-16.2% (inactive)	2%	-14%	inactive	–	3.16 µM (active)
CC(=O)N1CCC[C@@]2(CCN(c3ccncc3)C2)C1	> 11.4 µM (inactive)	2.82% (inactive)	inactive	3.22% (inactive)	-0.448% (inactive)	> 46 µM (inactive)	inactive	inactive	inactive	–	2.25% (inactive)	8.59%	14.8%	inactive	–	–
O=C(c1csnn1)N1CCC2(CC1)CCN(c1ccccc1)CC2	> 11.4 µM (inactive)	-9.9% (inactive)	15.8 µM (active)	25.1% (inactive)	1.19% (inactive)	> 46 µM (inactive)	inactive	inactive	–	-15.4% (inactive)	4.25% (inactive)	1.9%	6.57%	inactive	–	–
CC(=O)N1CCC[C@@]2(CCN(c3ncccn3)C2)C1	> 11.4 µM (inactive)	2.25% (inactive)	inactive	13.2% (inactive)	-10.4% (inactive)	–	inactive	inactive	–	–	2.8% (inactive)	18.6%	25.4%	inactive	–	–
Cc1noc(C)c1C(=O)N1CCC2(CCN(Cc3cc(C(F)(F)F)cc(C(F)(F)F)c3)CC2)CC1	> 11.4 µM (inactive)	-3.69% (inactive)	inactive	-22.4% (inactive)	-0.996% (inactive)	> 46 µM (inactive)	–	inactive	–	–	2.45% (inactive)	-5.2%	-1.09%	inactive	–	–

— PubChem BioAssay (NCATS)
